# Assay results from PMC7862700, “An all-to-all approach to the identification of sequence-specific readers for epigenetic DNA modifications on cytosine”.
# Experiments:
# Assay in all cases: DAPPL (digital affinity profiling via proximity ligation, sequencing); 10 mM Tris-HCl pH 7.5, 50 mM NaCl, 1 mM DTT, 4% glycerol, room temperature, 30 min; GST-TFs on glutathione beads, 16-mer random dsDNA library, 0.1% formaldehyde crosslink after washing; high values mean tight binding
# Details in all cases: protein: recombinant; tags: N-terminal GST; dsDNA, one strand shown
# FLI1 = target: T1, FLI1 (Homo sapiens, UniProt Q01543 1-452)
# T1 sequence: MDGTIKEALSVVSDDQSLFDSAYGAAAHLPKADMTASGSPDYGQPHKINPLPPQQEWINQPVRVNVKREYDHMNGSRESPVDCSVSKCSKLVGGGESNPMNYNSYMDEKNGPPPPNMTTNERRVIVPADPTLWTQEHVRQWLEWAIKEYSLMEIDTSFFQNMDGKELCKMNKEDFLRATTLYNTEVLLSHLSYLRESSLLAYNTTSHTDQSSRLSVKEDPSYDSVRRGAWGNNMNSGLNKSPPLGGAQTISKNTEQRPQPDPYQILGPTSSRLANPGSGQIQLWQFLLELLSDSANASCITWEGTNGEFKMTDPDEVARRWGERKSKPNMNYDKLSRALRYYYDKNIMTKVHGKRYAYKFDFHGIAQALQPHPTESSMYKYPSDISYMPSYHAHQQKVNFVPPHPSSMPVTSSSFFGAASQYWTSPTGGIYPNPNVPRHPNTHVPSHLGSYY
# Outline: (§1)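 Pools were built from human transcription factors expressed in yeast as GST fusions, captured on glutathione beads and DNA-barcoded, along with a tag-only sample. Incubation with 200 nmole of a 16-mer random double-stranded DNA library lasted 30 min at room temperature in Tris/NaCl/DTT/glycerol buffer, and was followed by washing, 0.1% formaldehyde crosslinking, proximity ligation, PCR amplification and Illumina NextSeq500 sequencing. Binding signal is the quotient of each hexamer's read frequency for a factor and its frequency for the tag-only sample.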
# ELK1 = target: T2, ELK1 (Homo sapiens, UniProt P19419 1-428)
# T2 sequence: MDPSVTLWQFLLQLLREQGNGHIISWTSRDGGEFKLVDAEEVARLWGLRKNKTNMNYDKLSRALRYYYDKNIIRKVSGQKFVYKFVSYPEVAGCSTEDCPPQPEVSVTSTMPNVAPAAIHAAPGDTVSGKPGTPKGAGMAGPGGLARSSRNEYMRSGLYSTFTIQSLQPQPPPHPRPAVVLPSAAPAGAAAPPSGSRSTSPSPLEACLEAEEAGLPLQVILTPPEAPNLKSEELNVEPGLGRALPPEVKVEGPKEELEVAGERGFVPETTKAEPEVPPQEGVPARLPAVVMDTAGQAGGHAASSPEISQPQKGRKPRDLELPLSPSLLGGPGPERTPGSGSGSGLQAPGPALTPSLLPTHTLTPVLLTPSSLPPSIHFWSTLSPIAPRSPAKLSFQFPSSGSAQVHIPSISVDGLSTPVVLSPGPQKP
# Outline: as §1
# GABPA = target: T3, GABPA (Homo sapiens, UniProt Q06546 1-454)
# T3 sequence: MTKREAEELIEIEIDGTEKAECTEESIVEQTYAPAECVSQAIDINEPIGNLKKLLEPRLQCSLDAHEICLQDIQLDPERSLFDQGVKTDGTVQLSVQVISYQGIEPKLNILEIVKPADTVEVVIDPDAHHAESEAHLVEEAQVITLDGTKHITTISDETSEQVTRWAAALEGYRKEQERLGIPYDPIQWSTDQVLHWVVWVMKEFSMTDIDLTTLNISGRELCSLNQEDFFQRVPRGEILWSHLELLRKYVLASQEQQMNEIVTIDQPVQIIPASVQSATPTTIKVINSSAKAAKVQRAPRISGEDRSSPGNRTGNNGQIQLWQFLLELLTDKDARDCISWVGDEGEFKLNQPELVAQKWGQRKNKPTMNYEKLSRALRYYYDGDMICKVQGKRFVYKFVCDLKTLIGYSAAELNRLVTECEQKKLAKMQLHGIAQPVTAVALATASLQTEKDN
# Outline: as §1
# ERG = target: T4, ERG (Homo sapiens, UniProt P11308 1-479)
# T4 sequence: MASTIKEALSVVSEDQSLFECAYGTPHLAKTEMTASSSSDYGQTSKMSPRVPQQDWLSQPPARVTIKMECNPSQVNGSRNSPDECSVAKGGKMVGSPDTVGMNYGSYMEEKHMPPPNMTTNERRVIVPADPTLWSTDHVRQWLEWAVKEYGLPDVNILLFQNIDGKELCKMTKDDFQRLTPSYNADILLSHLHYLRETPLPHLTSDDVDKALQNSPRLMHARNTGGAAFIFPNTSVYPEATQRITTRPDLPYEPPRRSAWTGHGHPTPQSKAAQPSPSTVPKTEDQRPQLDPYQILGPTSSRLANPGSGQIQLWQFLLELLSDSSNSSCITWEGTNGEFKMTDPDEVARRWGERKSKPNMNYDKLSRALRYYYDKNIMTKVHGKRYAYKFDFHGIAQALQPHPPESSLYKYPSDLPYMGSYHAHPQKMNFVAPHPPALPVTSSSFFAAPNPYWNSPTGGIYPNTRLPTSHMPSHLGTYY
# Outline: as §1
# ELF1 = ELF1 (Homo sapiens, UniProt P32519 1-619)
# Outline: as §1
# EHF = target: T5, EHF (Homo sapiens, UniProt Q9NZC4 1-300)
# T5 sequence: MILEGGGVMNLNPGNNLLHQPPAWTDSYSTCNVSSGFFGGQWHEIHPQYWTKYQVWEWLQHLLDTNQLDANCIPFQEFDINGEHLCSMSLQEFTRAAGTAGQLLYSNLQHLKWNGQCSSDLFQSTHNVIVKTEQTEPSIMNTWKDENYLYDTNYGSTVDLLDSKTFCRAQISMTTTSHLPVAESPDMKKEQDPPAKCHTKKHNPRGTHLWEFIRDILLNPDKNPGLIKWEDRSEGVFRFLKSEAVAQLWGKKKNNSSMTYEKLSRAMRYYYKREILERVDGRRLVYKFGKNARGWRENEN
# Outline: as §1
# SPI1 = SPI1 (Homo sapiens, UniProt P17947 1-270)
# Outline: as §1
# SPIB = SPIB (Homo sapiens, UniProt Q01892 1-262)
# Outline: as §1
# FEV = target: T6, FEV (Homo sapiens, UniProt Q99581 1-238)
# T6 sequence: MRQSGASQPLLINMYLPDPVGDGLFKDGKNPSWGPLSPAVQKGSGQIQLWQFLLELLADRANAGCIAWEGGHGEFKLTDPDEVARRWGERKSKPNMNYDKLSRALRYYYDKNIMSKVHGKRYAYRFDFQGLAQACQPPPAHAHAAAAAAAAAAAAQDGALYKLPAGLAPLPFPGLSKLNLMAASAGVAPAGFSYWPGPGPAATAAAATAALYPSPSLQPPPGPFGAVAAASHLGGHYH
# Outline: as §1
# ETV5 = ETV5 (Homo sapiens, UniProt P41161 1-510)
# Outline: as §1
# Sequence of ETV5 (P41161 whole entry): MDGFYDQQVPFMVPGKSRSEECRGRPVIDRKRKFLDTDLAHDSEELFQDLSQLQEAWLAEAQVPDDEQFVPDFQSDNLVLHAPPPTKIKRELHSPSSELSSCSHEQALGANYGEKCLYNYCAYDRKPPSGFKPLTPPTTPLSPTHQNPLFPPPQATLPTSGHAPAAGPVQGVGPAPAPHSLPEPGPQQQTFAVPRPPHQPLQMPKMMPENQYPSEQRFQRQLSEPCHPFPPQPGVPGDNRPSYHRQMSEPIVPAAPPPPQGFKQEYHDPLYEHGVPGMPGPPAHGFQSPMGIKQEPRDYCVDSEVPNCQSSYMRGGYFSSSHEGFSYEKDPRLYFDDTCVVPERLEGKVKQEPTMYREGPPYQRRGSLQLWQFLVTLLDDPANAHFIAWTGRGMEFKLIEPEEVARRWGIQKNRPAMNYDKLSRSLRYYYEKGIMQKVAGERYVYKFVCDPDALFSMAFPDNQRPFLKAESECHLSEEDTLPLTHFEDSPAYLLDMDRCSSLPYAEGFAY
# Sequence of ELF1 (P32519 whole entry): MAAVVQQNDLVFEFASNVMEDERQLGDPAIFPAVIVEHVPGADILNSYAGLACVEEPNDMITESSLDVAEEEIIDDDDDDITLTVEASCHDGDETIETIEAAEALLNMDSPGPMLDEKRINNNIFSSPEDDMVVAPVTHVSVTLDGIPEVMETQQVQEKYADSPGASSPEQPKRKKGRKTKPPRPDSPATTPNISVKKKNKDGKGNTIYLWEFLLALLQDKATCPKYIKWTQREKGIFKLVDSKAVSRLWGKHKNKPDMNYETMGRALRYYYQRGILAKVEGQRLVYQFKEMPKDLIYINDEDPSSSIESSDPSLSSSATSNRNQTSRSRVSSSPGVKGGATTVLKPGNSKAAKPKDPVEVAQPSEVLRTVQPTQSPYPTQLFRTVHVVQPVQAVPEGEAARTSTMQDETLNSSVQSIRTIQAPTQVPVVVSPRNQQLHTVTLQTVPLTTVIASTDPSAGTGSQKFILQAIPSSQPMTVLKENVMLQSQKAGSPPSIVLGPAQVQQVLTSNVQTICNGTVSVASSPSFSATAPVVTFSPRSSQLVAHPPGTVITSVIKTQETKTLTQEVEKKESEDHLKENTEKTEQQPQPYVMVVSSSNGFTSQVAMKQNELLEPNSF
# Sequence of SPIB (Q01892 whole entry): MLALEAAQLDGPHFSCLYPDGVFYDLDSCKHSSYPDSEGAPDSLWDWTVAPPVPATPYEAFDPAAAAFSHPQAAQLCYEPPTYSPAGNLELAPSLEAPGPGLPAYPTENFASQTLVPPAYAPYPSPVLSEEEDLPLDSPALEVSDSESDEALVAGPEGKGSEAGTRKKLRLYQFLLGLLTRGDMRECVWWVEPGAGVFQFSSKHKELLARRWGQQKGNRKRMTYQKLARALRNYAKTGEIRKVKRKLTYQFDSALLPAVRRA
sequence,measurement,setting,value
CATGCA,binding signal,FLI1,"1.1 fold enrichment (6-mer frequency, TF over GST control)"
same,binding signal,ELK1,"1.08 fold enrichment (6-mer frequency, TF over GST control)"
same,binding signal,GABPA,"1.16 fold enrichment (6-mer frequency, TF over GST control)"
same,binding signal,ERG,"1.04 fold enrichment (6-mer frequency, TF over GST control)"
same,binding signal,ELF1,"1.1 fold enrichment (6-mer frequency, TF over GST control)"
same,binding signal,EHF,"1.12 fold enrichment (6-mer frequency, TF over GST control)"
same,binding signal,SPI1,"1.02 fold enrichment (6-mer frequency, TF over GST control)"
same,binding signal,SPIB,"1.07 fold enrichment (6-mer frequency, TF over GST control)"
same,binding signal,FEV,"1.1 fold enrichment (6-mer frequency, TF over GST control)"
same,binding signal,ETV5,"1.1 fold enrichment (6-mer frequency, TF over GST control)"
